Most compounds without a hit are left out; they make up all but 11% or so of the library.
NS1 function inh: inhibitors of influenza NS1 protein function; Potency, µM (titrated, usually from 46.1 µM), without a hit: at the highest dose activity, positive = more growth; 0.4% of 270,000 active; calls by dose curve; also: actives are rising curves; nearly all actives have a fitted effect of over 50% in size
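Compounds were scored for reversing the slow growth caused by influenza A NS1 in S. cerevisiae, measured by optical density at 600 nm. Assay medium contained 2% galactose at pH 6.0; NS1-free yeast of the same strain were the positive control.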
Vaccinia Venus: vaccinia inhibition (Venus reporter) | Vaccinia virus Venus reporter expression, fluorescence | Potency, µM (doses to about 36.5 µM), for the others: top-dose activity change, negative = inhibition, hits mostly inhibitors | 0.46% of 330,000 active; calls by dose curve; tested in A549 cells; also: % is scaled to controls: 0 for no effect and ±100 for the full control effect; nearly all actives have a fitted effect of over 30% in size
Pf growth 48h: inhibits P. falciparum growth in the first generation, 48 h; P. falciparum luciferase growth in erythrocytes, 48 h; Potency, µM (doses to about 28.7 µM), without a hit: top-dose activity change, negative = inhibition, hits mostly inhibitors; 5.9% of 310,000 active; AID 504832; also: % is scaled to controls: 0 for no effect and ±100 for the full control effect
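Firefly luciferase activity from engineered P. falciparum reports growth; inhibitors lower the luminescent signal. Cultures contained 2% hematocrit erythrocytes at 0.1% final parasitemia.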
Pf growth 96h: inhibits malaria parasite growth, 96 h | P. falciparum luciferase reporter growth, 96 h | Potency, µM (titrated, usually from 28.7 µM), for inactives: top-dose activity change, negative = inhibition, actives largely listed as inhibitors | 6.9% of 320,000 active | AID 504834; also: % is scaled to controls: 0 for no effect and ±100 for the full control effect
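Infected RBCs, 2% Hct / 0.05% parasitemia final; luciferase-reporter P. falciparum; cpd 96 h, 37 C, 5% CO2; luciferase detection reagent; luminescence.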
Vaccinia mCherry: inhibitors of vaccinia virus infection (mCherry reporter signal) | AID 720579 | 0.63% of 310,000 active | Vaccinia virus mCherry reporter infection, fluorescence | Potency, µM (titrated, usually from 36.5 µM), for the others: at the highest dose activity change, negative = inhibition, most hits filed as inhibitors; calls by dose curve; tested in A549 cells; also: % is scaled to controls: 0 for no effect and ±100 for the full control effect; nearly all actives have a fitted effect of over 35% in size
HCV inhibitor: HCV inhibition. 3.4% of 340,000 active. Potency, µM (doses to about 41.8 µM), for the others: at the top dose activity change, negative = inhibition, actives largely listed as inhibitors. Huh7.5.1 HCVcc-Cre infection, luciferase reporter, 44 h; also: % is scaled to controls: 0 for no effect and ±100 for the full control effect
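1,000 cells/well; 4 h culture; + compound; + HCVcc-Cre (~0.5 moi); 44 h; luciferase substrate, RT 15 min; read 15 sec.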
* marks the source's active call; other numbers are inactive results. Unless noted, calls follow the shape of the dose curve; as a rule, active = well fitted inhibition curve with a large enough effect; inconclusive = small, poorly fitted or top-dose-only effect, or another doubt; inactive = no such curve, though single readings can be large or run the other way. Potency is read from the fitted curve at half-maximal effect.

Results for N/C(Cc1cccc2ccccc12)=N\OC(=O)Cc1cccs1 ?
NS1 function inh: 33.9%; Vaccinia Venus: -8.9%; Pf growth 48h: inconclusive; Pf growth 96h: 35.9%; Vaccinia mCherry: -9.1%; HCV inhibitor: 34.1%

What do the screens show for `CCC(=O)C1=C(O)C(c2cccc(Oc3ccccc3)c2)CCC1=O` (configuration not stated)?
Vaccinia Venus: -26.3%; Pf growth 48h: 0.8%; Pf growth 96h: 0.7%; Vaccinia mCherry: -1.3%; HCV inhibitor: 3.7%

What do the screens show for `O=C(COC(=O)/C=C/c1cccc(Cl)c1)NC(=O)NCc1ccccc1`?
Pf growth 48h: -15.4%; Pf growth 96h: inconclusive; HCV inhibitor: -6.1%

What do the screens show for `Cc1ccc2c(c1)[C@@H]1CN(C)CC[C@@H]1N2S(=O)(=O)c1ccc(F)cc1`?
NS1 function inh: 0.6%; Vaccinia Venus: -17.2%; Pf growth 48h: -18.4%; Pf growth 96h: inconclusive; Vaccinia mCherry: inconclusive; HCV inhibitor: 19.2%

What do the screens show for `Cc1ccc(S(=O)(=O)N2CCN(C(=O)CCc3c[nH]c4ccccc34)CC2)c(C)c1`?
Vaccinia Venus: -12.3%; Pf growth 48h: inconclusive; Pf growth 96h: 7.38µM*; Vaccinia mCherry: -28.7%; HCV inhibitor: -17.5%

How did O=c1[nH]c(CN2CCN(Cc3ccccc3)CC2)nc2scc(-c3ccccc3)c12 do in these assays?
NS1 function inh: 6.9%; Vaccinia Venus: -12.0%; Pf growth 48h: inconclusive; Pf growth 96h: -11.4%; Vaccinia mCherry: inactive; HCV inhibitor: inconclusive

What do the screens show for `CNC(=O)C(=O)Nc1cc2c3c(c1)CCN3C(=O)CC2`?
NS1 function inh: 4.1%; Pf growth 48h: 16.4%; Pf growth 96h: 37.2%; HCV inhibitor: 16.9%

How did CC1C/C(=N\NC(=O)c2cccnc2)CC(C)(C)C1 (configuration not stated) do in these assays?
Vaccinia Venus: -10.5%; Pf growth 48h: 12.7%; Pf growth 96h: 4.6%; Vaccinia mCherry: -0.8%; HCV inhibitor: 16.0%

How did Cc1ccc(Cc2c(C)nc3nc(SCC(=O)NCCCN4CCCCCC4)nn3c2C)cc1 do in these assays?
NS1 function inh: 16.4%; Vaccinia Venus: -18.1%; Pf growth 48h: inconclusive; Pf growth 96h: 10.4µM*; Vaccinia mCherry: -14.8%; HCV inhibitor: inconclusive

What do the screens show for `COc1ccccc1C1(CC(=O)N2CCCCC2)CCOC(C(C)C)C1` (configuration not stated)?
NS1 function inh: -0.2%; Pf growth 96h: 14.7µM*; HCV inhibitor: 15.6%

Results for O=C(c1cc2c(=O)n3ccccc3nc2s1)N1CCOCC1 ?
NS1 function inh: 3.5%; Vaccinia Venus: -5.4%; Pf growth 48h: 111.2%; Pf growth 96h: 5.22µM*; Vaccinia mCherry: -5.9%; HCV inhibitor: 7.3%

Results for O=C(CCl)Nc1ncc(S(=O)(=O)c2ccc([N+](=O)[O-])cc2)s1 ?
Vaccinia Venus: -2.0%; Vaccinia mCherry: inconclusive; HCV inhibitor: 5.6%

How did CC1CCCN(CCCNS(=O)(=O)c2cc(Br)cc3c2N(C(=O)C2CC2)CC3)C1 (configuration not stated) do in these assays?
NS1 function inh: 16.0%; Vaccinia Venus: -20.1%; Pf growth 48h: -4.9%; Pf growth 96h: 21.4%; Vaccinia mCherry: -15.2%; HCV inhibitor: -9.8%

How did O=C(N/N=C/c1ccccn1)c1cc(-c2ccc(Br)cc2)nc2ccccc12 do in these assays?
NS1 function inh: -56.3%; Vaccinia Venus: inconclusive; Pf growth 48h: inconclusive; Pf growth 96h: -15.3%; Vaccinia mCherry: inconclusive; HCV inhibitor: inconclusive

Results for COc1ccc(NC(=O)CCOc2ccccc2C)cc1S(=O)(=O)N1CCCCC1 ?
Vaccinia Venus: -8.7%; Pf growth 48h: 11.7µM*; Pf growth 96h: inconclusive; Vaccinia mCherry: -15.6%; HCV inhibitor: 11.2µM*

Results for CCC(C)[C@H](NS(=O)(=O)c1ccc(C)cc1)C(=O)N1CCC(C(=O)N2CCC(C(N)=O)CC2)CC1 (some centres not stated) ?
NS1 function inh: -6.2%; Vaccinia Venus: -3.9%; Pf growth 48h: -4.3%; Pf growth 96h: -24.1%; Vaccinia mCherry: 2.4%; HCV inhibitor: -6.7%

Results for CCOc1ccc(NS(=O)(=O)c2csc(C(N)=O)c2)cc1 ?
NS1 function inh: 1.8%; Vaccinia Venus: -16.9%; Pf growth 48h: 1.85µM*; Pf growth 96h: 1.2%; Vaccinia mCherry: -16.4%; HCV inhibitor: -10.4%

What do the screens show for `CCC(=O)N1CCc2cc(Br)cc(S(=O)(=O)NCc3ccccc3OC)c21`?
NS1 function inh: 10.0%; Vaccinia Venus: -4.0%; Pf growth 48h: 6.3%; Pf growth 96h: inconclusive; Vaccinia mCherry: -5.0%; HCV inhibitor: 11.1%

What do the screens show for `CC(Oc1ccc(Cl)cc1Cl)c1nc(-c2ccc(NC(=O)c3ccco3)cc2)no1` (configuration not stated)?
NS1 function inh: -3.4%; Pf growth 96h: 0.928µM*; HCV inhibitor: inconclusive

High-throughput results: PubChem, National Center for Advancing Translational Sciences (NCATS)
